The structures appear in SMILES notation. The panel holds about 83,000 compounds, 20% with a hit somewhere; the sample as a whole holds those more often.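 Cells were grown in 96-well plates and exposed to the test compound at a single concentration for 48 hours; results are reported as percent growth, with values below 10 considered active.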 Unmarked numbers belong to inactive results. The source made the active and inactive calls.

Some test systems named below: NCI-H23 lung; NCI-H226 lung; NCI-H322M lung; HOP-62 NSCLC; NCI-H460 lung; HOP-92 NSCLC; NCI-H522 lung; A549/ATCC NSCLC; 786-0 renal; COLO 205 colon; DU-145 prostate; K-562 leukemia; MALME-3M melanoma; MDA-MB-231 breast; RXF 393 renal; SF-268 CNS; SF-295 CNS; SF-539 CNS; UACC-257 melanoma; M14 melanoma.
Common to all, as to assay: NCI-60 one-dose screen, 48 h (100 = growth as untreated, 0 = no growth, -100 = all killed)
What all share (conditions): 10 µM unless noted

For the compound `COC(=O)[C@@H](NC(=O)NC(=O)NC(=O)CI)C(C)C`, the growth with NCI-H23 lung was 93.8%; with NCI-H226 lung it was 85.1%; in the assay on NCI-H322M lung it was 103%; in the assay on HOP-62 NSCLC it was 86.3%; in the assay with NCI-H460 lung, 89.3%; in the assay on HOP-92 NSCLC, -17.7% (active). Also, the growth was -85.9% (active) in the assay with NCI-H522 lung; 94.6% with A549/ATCC NSCLC; -25.1% (active) in the assay on 786-0 renal; 38.6% in the assay with COLO 205 colon; 106% with DU-145 prostate; 15.2% in the assay on K-562 leukemia. For the same compound, the growth is -46.4% (active) in the assay on MALME-3M melanoma; 72.5% with MDA-MB-231 breast; 83.3% with RXF 393 renal; 95.8% in the assay with SF-268 CNS; 95.3% in the assay with SF-295 CNS; 92.7% in the assay with SF-539 CNS. Moreover, the growth is 87.1% in the assay on UACC-257 melanoma and 85.8% in the assay on M14 melanoma.

For the compound `COCCCNc1nc(NC(=O)c2cc(OC)cc(OC)c2)cc(-c2cccnc2)n1`, the growth is 98.6% in the assay with NCI-H23 lung; 96.5% with NCI-H226 lung; 92.8% with NCI-H322M lung; 91.3% with HOP-62 NSCLC; 95.2% in the assay with NCI-H460 lung; 52.6% with HOP-92 NSCLC. In addition, the growth was 76.5% in the assay on NCI-H522 lung; 91.2% in the assay with A549/ATCC NSCLC; 83.3% in the assay with 786-0 renal; 109% in the assay on COLO 205 colon; 101% with DU-145 prostate; 86.1% in the assay on K-562 leukemia. Moreover, the growth in the assay on MALME-3M melanoma was 112%; in the assay with MDA-MB-231 breast it was 69.1%; in the assay with RXF 393 renal it was 97.7%; with SF-268 CNS, 100%; with SF-295 CNS, 100%; with SF-539 CNS, 88.9%. Besides, the figures for the growth with UACC-257 melanoma and in the assay on M14 melanoma were 106% and 107%, respectively.

Consider `O=[N+]([O-])c1cc(CCl)ccc1OCCBr`, for which the growth was 102% in the assay with NCI-H23 lung; 94.8% with NCI-H226 lung; 104% in the assay on NCI-H322M lung; 105% in the assay with HOP-62 NSCLC; 101% in the assay with NCI-H460 lung; 98.6% in the assay on HOP-92 NSCLC. Further, the growth with NCI-H522 lung is 96.1%; in the assay with A549/ATCC NSCLC it was 104%; with 786-0 renal, 103%; in the assay on COLO 205 colon, 107%; in the assay on DU-145 prostate, 95.7%; in the assay on K-562 leukemia it was 115%. Besides, the growth is 107% in the assay with MALME-3M melanoma; 108% in the assay on MDA-MB-231 breast; 110% with RXF 393 renal; 101% in the assay on SF-268 CNS; 99.7% in the assay with SF-295 CNS; 97.9% in the assay on SF-539 CNS. The growth was 105% in the assay on UACC-257 melanoma and 98.3% in the assay on M14 melanoma.

`C=C(C)[C@@H]1CC[C@]2(C(=O)NCCNCCNCCN)CC[C@]3(C)[C@H](CC[C@@H]4[C@@]5(C)CCC(=O)C(C)(C)[C@@H]5CC[C@]43C)[C@@H]12`: the growth in the assay on NCI-H23 lung is -35.2% [100 µM] (active); with NCI-H226 lung it was 74.3% [100 µM]; with NCI-H322M lung, -81.1% [100 µM] (active); with HOP-62 NSCLC, 43.1% [100 µM]; in the assay with NCI-H460 lung, -90.9% [100 µM] (active); in the assay on HOP-92 NSCLC, -65.2% [100 µM] (active). The growth with NCI-H522 lung is -69.7% [100 µM] (active); in the assay on A549/ATCC NSCLC, -76.5% [100 µM] (active); in the assay on 786-0 renal, -84.5% [100 µM] (active); in the assay on COLO 205 colon it was -47.5% [100 µM] (active); in the assay with DU-145 prostate it was -56.7% [100 µM] (active); in the assay with K-562 leukemia, -17% [100 µM] (active). The growth with MALME-3M melanoma was -72.8% [100 µM] (active); in the assay on MDA-MB-231 breast, -92.4% [100 µM] (active); in the assay on RXF 393 renal, -71.9% [100 µM] (active); with SF-268 CNS, -38.7% [100 µM] (active); in the assay with SF-295 CNS it was -54.5% [100 µM] (active); in the assay on SF-539 CNS, -92.7% [100 µM] (active). The growth is -10.7% [100 µM] (active) in the assay on UACC-257 melanoma and -62.8% [100 µM] (active) in the assay on M14 melanoma.

For the compound `Oc1cc(Nc2ccnc3cc(Cl)ccc23)c2ncccc2c1`, the growth is 73.8% with NCI-H23 lung; 91% in the assay with NCI-H226 lung; 99.7% in the assay with NCI-H322M lung; 74.4% in the assay with HOP-62 NSCLC; 75.5% in the assay with NCI-H460 lung; 39.3% in the assay with HOP-92 NSCLC. Besides, the growth in the assay on NCI-H522 lung is 76.7%; in the assay on A549/ATCC NSCLC, 84.2%; with 786-0 renal, 106%; with COLO 205 colon, 96.4%; in the assay on DU-145 prostate it was 58.4%; with K-562 leukemia, 76.6%. Besides, the growth with MALME-3M melanoma is 52%; with MDA-MB-231 breast, 14.8%; in the assay with RXF 393 renal, 68.6%; in the assay on SF-268 CNS, 73.8%; with SF-295 CNS it was 108%; in the assay with SF-539 CNS, 93.9%. Besides, the growth in the assay on UACC-257 melanoma was 82.2%; with M14 melanoma, 75.8%.

In the case of `O=C(N/N=C/c1c(Cl)cccc1Cl)c1cccc(Nc2ccnc(C(F)(F)F)c2)c1`, the growth in the assay with NCI-H23 lung is 89.7%; with NCI-H226 lung, 78.7%; in the assay with NCI-H322M lung, 108%; with HOP-62 NSCLC, 86.6%; with NCI-H460 lung, 82.1%; with HOP-92 NSCLC, 60.5%. In addition, the growth in the assay on NCI-H522 lung is 87%; in the assay on A549/ATCC NSCLC, 107%; in the assay with 786-0 renal, 81.9%; in the assay on COLO 205 colon it was 89.4%; in the assay on DU-145 prostate, 120%; with K-562 leukemia it was 104%. The growth with MALME-3M melanoma is 113%; with MDA-MB-231 breast, 76.8%; in the assay with RXF 393 renal, 111%; in the assay with SF-268 CNS, 125%; in the assay with SF-295 CNS it was 90.3%; with SF-539 CNS, 92.9%. Also, the growth in the assay with UACC-257 melanoma is 102%; in the assay on M14 melanoma it was 80.8%.

As for `CC1(C)C(=NO)C(C)(C)C1=NO`, the growth in the assay with NCI-H23 lung is 111%; in the assay on NCI-H226 lung, 103%; in the assay on NCI-H322M lung, 99.6%; with HOP-62 NSCLC it was 117%; in the assay with NCI-H460 lung, 105%; in the assay on HOP-92 NSCLC, 88.7%. Also, the growth is 94.1% in the assay with NCI-H522 lung; 103% in the assay with A549/ATCC NSCLC; 110% in the assay with 786-0 renal; 116% in the assay with COLO 205 colon; 114% in the assay with DU-145 prostate; 98.8% in the assay with K-562 leukemia. Also, the growth in the assay on MALME-3M melanoma is 116%; with MDA-MB-231 breast, 123%; in the assay with RXF 393 renal, 112%; with SF-268 CNS, 103%; in the assay on SF-295 CNS, 108%; in the assay on SF-539 CNS it was 117%. Also, the growth is 95.4% in the assay on UACC-257 melanoma and 99.5% in the assay with M14 melanoma.

Take `Cc1ccc(NC(=O)N[C@@H](Cc2cc(F)cc(F)c2)C(=O)N[C@@H]2C(=O)N3CCC[C@H]3C(=O)N3CCOC[C@H]3C(=O)N[C@@H](C)C(=O)N3C[C@H](C)C[C@H]3C(=O)O[C@H]2C)cc1`: the growth in the assay with NCI-H23 lung was 33.5%; in the assay on NCI-H226 lung, 30.5%; in the assay on NCI-H322M lung, 62.2%; with HOP-62 NSCLC, 26.7%; in the assay on NCI-H460 lung it was 26.4%; in the assay with HOP-92 NSCLC, 39.4%. The growth is 37.7% in the assay with NCI-H522 lung; 27.3% in the assay on A549/ATCC NSCLC; 34.1% with 786-0 renal; 10% (active) in the assay on COLO 205 colon; 31.2% in the assay with DU-145 prostate; 17.2% with K-562 leukemia. Besides, the growth with MALME-3M melanoma is 33.6%; with MDA-MB-231 breast, 9.97% (active); in the assay on RXF 393 renal it was 36.9%; with SF-268 CNS it was 28.5%; with SF-295 CNS, 12.7%; with SF-539 CNS, 47.6%. Moreover, the growth with UACC-257 melanoma was 20.9%; in the assay with M14 melanoma, 26.9%.

These data come from PubChem BioAssay (NCI).
